Hsp70 activator = transcriptional activators of Hsp70. HeLa Hsp70 promoter luciferase reporter, luminescence; scaled: vehicle 0, proteasome-inhibitor control 100%. activation, % at 10 µM. 200,000 tested, 0.04% active;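 active = activation above the mean across all tested compounds plus 3 SD, cutoff set per campaign, cut at about 5.5% in these data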
S1P4 ag = activates the human S1P4 receptor; O95977; S1P4-expressing cell line, agonist reporter assay; activation, % at 4.98 µM; 220,000 tested, 0.35% active; AID 1509; in the data active = activation above about 11%
Target sequence (O95977 whole entry, looked up): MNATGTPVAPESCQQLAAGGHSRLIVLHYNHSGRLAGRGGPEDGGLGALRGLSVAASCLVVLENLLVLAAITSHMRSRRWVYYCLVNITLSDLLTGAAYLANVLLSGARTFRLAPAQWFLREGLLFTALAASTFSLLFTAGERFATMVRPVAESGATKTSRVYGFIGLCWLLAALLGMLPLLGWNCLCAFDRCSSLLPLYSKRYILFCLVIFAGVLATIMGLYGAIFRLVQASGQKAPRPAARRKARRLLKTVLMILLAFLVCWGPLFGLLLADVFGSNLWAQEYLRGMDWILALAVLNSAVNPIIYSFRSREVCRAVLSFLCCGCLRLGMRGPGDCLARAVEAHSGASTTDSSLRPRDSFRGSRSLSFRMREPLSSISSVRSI
S1P4 antagonist = antagonists of human S1P4 receptor. S1P4-expressing cells, antagonist mode, reporter read-out. AID 1510. O95977. inhibition, % at 4.98 µM. 220,000 tested, 0.26% active; in the data active = inhibition above about 29%
CHOP inh = blocks CHOP induction under ER stress; AID 2732; inhibition, % at 10 µM; 220,000 tested, 3.8% active; CHO-K1 CHOP-promoter luciferase, tunicamycin-induced, 15-18 h;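 active = compounds that reduced the stress-induced luciferase reporter signal by more than about 70% of percent inhibition, limit read from the data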
Large screens that a line does not name were inactive. Sampled rows, rich in hits. Any-hit rate of the full collection: about 4.2%.

CCOC(=O)c1c(C)[nH]c(C(=O)CSc2nnc(-c3cccs3)n2Cc2ccccc2)c1C	CHOP inh 79
O=C(Nc1ccc(-c2nc3c(ccc4ccccc43)o2)cc1)c1ccco1	CHOP inh 79
COC(=O)C1=C(C)Nc2nc3ccccc3n2C1c1ccccc1F (stereo unspecified)	none (no result: Hsp70 activator)
Oc1ccc(N=Nc2ccc3c(c2)OCCO3)c2cccnc12	none
C/C=C/C(=O)Nc1nnc(-c2ccccc2C)s1	CHOP inh 85
O=C(NCc1ccccc1Cl)c1ccc2c(c1)SC1=NS(=O)(=O)CCN12	none
Cc1cc(-c2ccc([N+](=O)[O-])cc2)nc2ccccc12	none
c1ccc(-n2ncc3c(NCc4ccc5c(c4)OCO5)ncnc32)cc1	none
Cn1c(=O)c2c(SCC(=O)N3CCCc4ccccc43)nc(CC(C)(C)C)nc2n(C)c1=O	CHOP inh 84.2
Cc1cc(C)n2nc(C(=O)OCC(=O)c3c[nH]c4ccccc34)nc2n1	none
CC(C)(C)c1ccc(-c2noc(-c3ccno3)n2)cc1	none (no result: Hsp70 activator)
Cn1c(=O)c2c(nc(Br)n2Cc2nnc(N)s2)n(C)c1=O	none (no result: Hsp70 activator)
O=C(CSc1c[nH]c2ccccc12)NCC1CCCO1 (stereo unspecified)	none
COc1cc2ccccc2cc1C(=O)N1CCN(C)CC1	none
COc1cccc(/C=N/NC(=O)CCCC(=O)Nc2ccc(Br)cc2)c1	none
Cc1ccc(S(=O)(=O)/C(C#N)=C/c2c(Oc3ccc(Cl)cc3)nc3c(C)cccn3c2=O)cc1	none
Cc1ccc(-n2nc(C)c3c2OC(N)=C(C#N)C3c2ccc(F)cc2)cc1 (stereo unspecified)	CHOP inh 83
O=C(Nc1cccc(Cl)c1)c1ccc(F)c(S(=O)(=O)N2CCN(c3ccccn3)CC2)c1	CHOP inh 74.2
O=C(Nn1c(C2CCCCC2)nc2ccccc2c1=O)c1ccc(Cl)c([N+](=O)[O-])c1	none
COc1ccc(Cc2noc(-c3ccc(C)cc3)n2)cc1	CHOP inh 88
O=C(CSc1nnc(-c2ccco2)c(-c2ccco2)n1)Nc1ccccc1	none
O=C1CC(c2cccc(Br)c2)c2cc3c(cc2N1)CCC3 (stereo unspecified)	CHOP inh 107.5
O=C1Nc2ccc(Br)cc2C12NNc1ccccc1O2 (stereo unspecified)	CHOP inh 105
CCOC(=O)C1=C(c2ccccc2)N=c2s/c(=C\c3cccc(O)c3)c(=O)n2C1c1cccs1 (stereo unspecified)	CHOP inh 90
CCCN(CCC)CCCNC(=O)C1c2cc(OC)c(OC)cc2C(=O)N(C)C1c1cccs1 (stereo unspecified)	none
Cc1cc2ccccc2n1CCNC(=O)Cc1cccc2ccccc12	CHOP inh 71.3
CCCc1ccc(/C=C2\C(=O)c3ccccc3C(O)=C2C(=O)OCC)cc1	CHOP inh 86
Cc1cccc(NC(=O)c2nc[nH]c2C(=O)N[C@@H](C)C(=O)OCc2ccccc2)c1	CHOP inh 90 (no result: Hsp70 activator, S1P4 ag, S1P4 antagonist)
Cc1oc(-c2cccc(Cl)c2)nc1CN1CCC(C(=O)NCc2ccco2)CC1	none
CC(=O)Oc1c(C)cc(Cl)cc1C(=O)Nc1ccc([N+](=O)[O-])cc1Cl	CHOP inh 92.4
CC1=C(C(=O)OC(C)C)C(c2cccnc2)C2=C(CCCC2=O)N1 (stereo unspecified)	CHOP inh 91
CS(=O)(=O)NC1c2cccc3cccc(c23)C1N1CCOCC1 (stereo unspecified)	none
CCOc1ccc2nc(NCCNC(=O)C(C)C)c(C)cc2c1	CHOP inh 71
CC1CCCCC1NC(=O)CSc1ccsc1[N+](=O)[O-] (stereo unspecified)	none
COc1nc(Nc2nc3ccccc3c(=O)[nH]2)nc2ccc(C)cc12	CHOP inh 88 (no result: Hsp70 activator)
CCN(CC)S(=O)(=O)c1cccc(C(=O)N/N=C/c2ccc(OC)c(O)c2)c1	none
CCCCOc1ccccc1Cn1c(=O)oc2ccccc21	CHOP inh 88.2
COc1cccc(C(=O)Nc2cccc(SC)c2)c1	none
CCc1ccccc1NC1c2ccccc2C(=O)N1Cc1ccco1 (stereo unspecified)	CHOP inh 74.7
COc1cc(NC(=O)Cn2ccsc2=N)c(C)cc1[N+](=O)[O-]	none
CC(C)(C)c1cc(C(C)(C)C)cc(S(=O)(=O)CCc2ccccn2)c1	CHOP inh 70
CCCOc1ccc(/C=C/C(=O)Nc2ccc([N+](=O)[O-])cc2)cc1	CHOP inh 95.4
Cc1ccc(-c2nc(N)n(C(=O)Cc3ccccc3)n2)cc1	CHOP inh 86
Cc1occc(=O)c1OC(=O)Nc1ccc(Cl)c(Cl)c1	CHOP inh 96.1
CCOC(=O)c1cccc(Nc2nc(-c3cccnc3)nc3ccccc23)c1	CHOP inh 77
Cc1ccccc1NC(=O)CCn1c(=O)oc2ccccc21	none
Cc1ccc(S(=O)(=O)Nc2ccnc3ccccc23)cc1	none
COc1ccc(Nc2nc(Cl)nc(Nc3ccc(OC)cc3)n2)cc1	CHOP inh 71.2
c1ccc(Nc2cccc(Nc3ccccc3)c2)cc1	CHOP inh 74
O=C(Nc1cccnc1)c1ccccc1F	none
Cc1[nH]n(-c2ccc(Br)cc2)c(=O)c1C=Nc1ccc(S(=O)(=O)Nc2nccs2)cc1	CHOP inh 91
O/N=C/c1ccccc1OCc1ccc(Cl)cc1	CHOP inh 76
O=C(NCc1ccco1)c1ccc2c(=O)n(Cc3ccco3)c(SCC(=O)N3CCCC3)nc2c1	none
CCC(CC)NC(=O)CON=C1c2ccccc2-c2ccccc21	CHOP inh 71.8
CCOC(=O)c1c(NC(=O)CSc2nc3cccnc3n2C)sc(C(C)=O)c1C	none
CNC(=S)N=Nc1c(O)[nH]c2ccccc12	none
O=S1(=O)c2ccccc2N=NN1Cc1cc(Cl)cc(Cl)c1	CHOP inh 92.4
CC1=CC(C)(C)N2C(=O)C3(C(C#N)=C(N)Oc4cc(O)ccc43)c3c(C)c(C)cc1c32 (stereo unspecified)	CHOP inh 96
C=CCN1C(=O)/C(=C\c2ccc(Cl)cc2)N=C1SCC(=O)NCCC	CHOP inh 76
COc1ccc(-n2ncc3c(N4CCN(c5cc(C)ccc5C)CC4)ncnc32)cc1	none
O=C(O)c1ccc2nc(-c3ccccc3)sc2c1	none
Cc1ccc(S(=O)(=O)N(C)c2ccc(C(=O)NCc3ccccn3)cc2)cc1	none
CN1C(=O)c2cccc(NCCCCCCN3C(=O)c4ccccc4C3=O)c2C1=O	CHOP inh 71.1
CCCc1nc2ccccc2c(NC(=O)CN(CC)CC)c1CC	none
COc1ccc(OC)c(NC(=O)CN2C(=O)c3ccccc3S2(=O)=O)c1	none
Cc1ccc(S(=O)(=O)Nc2ccc(-c3nc4ccc(C)cc4s3)cc2)cc1	CHOP inh 87.1

Assay outcomes as filed in PubChem.
